Source: PubChem (National Center for Advancing Translational Sciences (NCATS))
Many of the other results were omitted from the sample, so hits are more common in it than they were.
Pf Dd2 inh – Plasmodium falciparum Dd2 growth inhibition; P. falciparum Dd2 growth, SYBR Green, 72 h; Potency, µM (top dose mostly 28.9 µM), for the others: at the top dose activity, negative = inhibition, actives largely listed as inhibitors; 4.3% of 120,000 active; AID 1347417; active means well fitted inhibition curve with a large enough effect;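 further: plate controls were DMSO vehicle for no effect and reference drug for full effect; nearly all actives have a fitted effect of over 65% in size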
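Infected erythrocytes (Dd2, 0.3% parasitemia, 2.5% hematocrit final) are added to compound in RPMI-1640/Albumax II medium, grown 72 h at 37C in low oxygen, then lysed with saponin/Triton-X containing SYBR Green and read by fluorescence.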
Numbers without * were called inactive; i = inactive; [ ] = another dose, or the depositor's remark. Potency means the concentration at half of the fitted maximal effect.

SMILES	Pf Dd2 inh
COc1cccc(C(CC(=O)NCCc2ccc(OC)c(OC)c2)c2c[nH]c3ccccc23)c1 (stereo not given)	-16.0%
CC(C)c1ccc(OCC(=O)Nc2cc(-c3nc4ncccc4o3)ccc2Cl)cc1	-11.4%
COc1cccc([S+](=O)([O-])N2CCn3c(nn(-c4ccc(F)cc4F)c3=O)C2)c1	-12.0%
CCOc1ccccc1NC(=O)Cn1cccc1-c1nc(-c2ccc(F)cc2)no1	10µM*
CCOc1ccc(NC(=O)Cn2nc(Cc3cccnc3)c3ccccc3c2=O)cc1	-24.1%
Cc1nnc2n1CCC(NC(=O)CC1=CCCCC1)CC2 (stereo not given)	3.5%
COc1ccc(-c2cc(N3CCC(NC(=O)c4ccc(F)c(Cl)c4)C3)n[nH]2)cc1 (stereo not given)	-2.1%
CC(C)NC(=O)NC[C@H]1OC[C@@H](NCc2ccccc2O)[C@@H]1O	-11.8%[44.1 µM]
Cc1ccc2c(c1)nc1n2[C@@H](CNCc2cnn(C)c2)COC1	9.5%[44.1 µM]
COCc1nc(CCNS(=O)(=O)c2ccc(F)cc2)no1	48.7%
O=C(CO)NC1CC(=O)N(Cc2ccccc2C(F)(F)F)C1 (stereo not given)	14.3%
O=C(Nc1ccc(-c2nc3cc(NC(=O)c4ccc(F)cc4)ccc3o2)cc1)c1ccc(F)cc1	0.6%
FC(F)(F)c1ccc(CN2CC[C@H](c3nnc(-c4ccccc4)o3)C2)cc1	i
CC1(C)CC(=O)C=C(C(=O)N2CCCC(N3CCN(c4ccccc4F)CC3)C2)O1 (stereo not given)	-9.8%
COc1cccc(Nc2ncc3c(n2)C(C)(C(=O)NCCN2CCOCC2)CC3)c1 (stereo not given)	i
COc1ccc(OC)c(NC(=O)CSc2c3c(nc4cc(Cl)ccc24)CCCC3)c1	8.91µM*
COCC(=O)N(C1CCOCC1)C1CCN(C(=O)c2ccccc2OC(F)(F)F)CC1	-28.4%
CC(=O)NCC(=O)N1Cc2ccccc2CC2(CCN(CC3CCOCC3)C2)C1 (stereo not given)	3.9%
Cc1ccc(CN2CCC[C@H]2c2nc(-c3ccc(OC4CCCCC4)nc3)no2)cc1	-13.3%[44.1 µM]
COc1cccc(C(=O)N2[C@@H]3CC[C@H]2CC(NC(=O)c2ccncc2)C3)c1 (stereo not given in full)	-4.7%
CCCCC(=O)N1c2ccccc2C(C)(c2ccccc2)CC1(C)C (stereo not given)	-20.4%
CC(C)(CN1CCOCC1)CN1CCCN(Cc2cccnc2)CC1	0.8%
COC(=O)c1ccc2nc(C[C@@H]3C[C@@H](C(C)C)[C@H](CNC(=O)CN(C)C)C=C3C)[nH]c2c1	-4.6%
COc1ccc(C(=O)NC2CCN(c3cc(-c4ccc(Cl)cc4)[nH]n3)C2)c(OC)c1 (stereo not given)	5.01µM*
CCN(CCOC)Cc1cn(C)nc1-c1ccc(C2CCCCC2)cc1	10µM*
SMILES	Pf Dd2 inh
CCn1nc(-c2cccc(-c3ccnn3C)c2)nc1N(C)C	-14.6%
COCCCNC(=O)C1CCN(Cc2cc3ccccc3n2Cc2ccccc2C)CC1	-15.8%
O=C(Cc1ccccc1Cl)N1CCC[C@H]1c1nc(-c2ccccc2)no1	-17.5%
CNC(=O)[C@@H]1C[C@H](Oc2ccccc2)CN1C(=O)c1ccc(Cn2nc(C)cc2C)o1	-9.5%
COc1ccc(-c2nc(-c3ccccc3)nc3c2CN(C(=O)Cc2ccccn2)CC3)cc1	5.62µM*
CC(=O)N1CC2(CCN(CC3CC3)C2)Cc2ccccc21 (stereo not given)	-26.1%[44.1 µM]
CN1c2cc(C(=O)NC3CCCC3)ccc2C(=O)N2CCCCC21 (stereo not given)	i
O=C(Nc1ccc(O)c(-c2nc3ccccc3o2)c1)c1sc2ccccc2c1Cl	0.4%
C[C@@]1(O)CCN(Cc2cn[nH]c2-c2ccccc2)C[C@H]1N1CCCC1	-13.6%[5.79 µM]
CCN1CCC2(Cc3ccccc3CN(C(=O)Cc3ccc(OC)cc3)C2)C1 (stereo not given)	8.91µM*
O=C(COc1ccc(F)cc1)N1CCC2(CC1)CC(OCC1CC1)CCO2 (stereo not given)	i
O=C(NCc1ccco1)C1CCN(C(=O)c2ncn3c2COC(c2ccc(F)cc2)C3)CC1 (stereo not given)	-17.0%
CCC(=O)N1Cc2ccccc2CC2(CCN(CC3CCNCC3)C2)C1 (stereo not given)	7.7%
CC[C@H]1CN(C(=O)c2ccnc(Cl)c2)CC[C@H]1CC(=O)NCc1cccnc1	0.7%[44.1 µM]
CCn1ncc(C(=O)N2CCC(C3CCN(S(C)(=O)=O)CC3)C2)c1C (stereo not given)	-4.2%
COc1ccc(C(=O)N2CC(Oc3ccc4c(c3)OCO4)C2)cc1	7.3%
COCCN1Cc2[nH]nc(-c3cccc(COC)c3)c2CC1=O	-24.6%[44.1 µM]
COCCOC1CN(C2CCN(Cc3ccc(F)c(F)c3)CC2)C12CCCCC2 (stereo not given)	2.51µM*
C[S+](=O)([O-])N1CCC2(C1)C(=NC1CCCC1)NC(=O)N2c1cccnc1 (stereo not given)	3.9%
